± gives the standard deviation of the averaged measurements. In all, about 33,000 sequences were measured (“E-score (rank enrichment, -0.5 to 0.5)”: median about -0.0043, highest 2% from about 0.24 on). What follows is part of a selection rich in the highest values, with near analogues and random picks from the rest.
The sequences below were run on 2Sp-muMax20 (muMax20 with two 2,6-bis(methyl)pyridine Cys staples) (assay: PBM 8-mer E-score (E-score (rank enrichment, -0.5 to 0.5)); higher = stronger preferential binding).
Experimental: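 Protein binding microarray (universal PBM chip covering all 10-mers in fixed probe flanks) with chemically synthesized human Max(13-93) bHLH-LZ analogs (not full-length Max) bearing noncanonical residues (hArg, Tha, Aib, Nle at 65) and aromatic Cys staples. Read-out per 8-mer (and its reverse complement): E-score (rank-based enrichment, -0.5 to 0.5) and Z-score of median probe intensity.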

| Sequence | PBM 8-mer E-score |
| --- | --- |
| AATGCGAC | 0.0252 ± 0.028 |
| ATTTCGTC | 0.279 ± 0.019 |
| GAAGGTCA | -0.106 ± 0.027 |
| AAGCATGA | 0.0552 ± 0.075 |
| AGGAGCCC | 0.00737 ± 0.03 |
| ATAAGGAA | -0.0884 ± 0.043 |
| ATAACAGG | -0.0186 ± 0.03 |
| GGGGTGAC | 0.0455 ± 0.096 |
| CTTACCAC | 0.0166 ± 0.11 |
| GGTGATTA | 0.0438 ± 0.06 |
| ACATGCAC | 0.0958 ± 0.01 |
| ATATAAAC | 0.315 ± 0.054 |
| AATGAAGC | 0.0104 ± 0.028 |
| TACAAGAA | 0.213 ± 0.018 |
| ACGTGGTC | 0.129 ± 0.092 |
| CACACCCG | -0.15 ± 0.012 |
| CATGTGGA | 0.16 ± 0.0062 |
| ATATGGGA | 0.136 ± 0.11 |
| CGCCCCAC | 0.303 ± 0.0035 |
| CCACGTGA | 0.358 ± 0.053 |
| ATTATAGA | 0.0771 ± 0.056 |
| ACACAAAC | 0.271 ± 0.025 |
| CAATTGGG | 0.136 ± 0.037 |

| Sequence | PBM 8-mer E-score |
| --- | --- |
| AATTGTGT | 0.124 ± 0.015 |
| ACATAGTA | 0.118 ± 0.076 |
| ATACAGTC | 0.0481 ± 0.076 |
| TGATAAAA | 0.145 ± 0.017 |
| CGTGGGGA | 0.1018 ± 0.00016 |
| AAGAGACA | 0.252 ± 0.042 |
| ACTGAATG | -0.0577 ± 0.048 |
| ATTTATGA | 0.149 ± 0.03 |
| CGTAATAG | 0.118 ± 0.1 |
| ATTGAGGC | 0.167 ± 0.021 |
| ATAACTAA | 0.174 ± 0.018 |
| GTATGCAC | 0.075 ± 0.08 |
| AGCATTAC | -0.0132 ± 0.0023 |
| CGTCCTAG | -0.188 ± 0.035 |
| ATAACGTC | 0.138 ± 0.029 |
| AAGGCCGG | -0.146 ± 0.023 |
| ATATATAT | 0.116 ± 0.091 |
| AAGCTGAA | 0.104 ± 0.047 |
| ATGTGATA | 0.288 ± 0.051 |
| CAATAAAA | 0.294 ± 0.052 |
| GACGGAAA | 0.0756 ± 0.07 |
| GTGATGCA | 0.186 ± 0.078 |
| CAAGGCTG | -0.037 ± 0.11 |

| Sequence | PBM 8-mer E-score |
| --- | --- |
| GTCGCGAA | -0.143 ± 0.017 |
| ACTATTAG | -0.00553 ± 0.16 |
| TCATAGCA | 0.159 ± 0.02 |
| CCCCTCCC | 0.311 ± 0.014 |
| CCCATAGA | 0.11 ± 0.015 |
| ACATGTCG | 0.164 ± 0.071 |
| ATTACCCA | 0.288 ± 0.037 |
| AACGCGGC | -0.0876 ± 0.028 |
| AACTTGTA | 0.0176 ± 0.02 |
| AAAGGAGA | 0.0434 ± 0.019 |
| ACTATCTC | -0.108 ± 0.18 |
| CAGCGGGG | -0.157 ± 0.043 |
| GCTGAGAC | -0.0936 ± 0.027 |
| AATCACAT | 0.27 ± 0.019 |
| ATAACATG | 0.229 ± 0.027 |
| AGACACAC | 0.158 ± 0.0089 |
| ATAATCAT | 0.27 ± 0.013 |
| TGTACAAA | 0.244 ± 0.054 |
| ATACTGTC | 0.183 ± 0.041 |
| AACCTCTG | -0.064 ± 0.059 |
| AAACTTAT | 0.203 ± 0.022 |
| ACTGCTTC | -0.0855 ± 0.012 |
| CACCCCAC | 0.265 ± 0.007 |

| Sequence | PBM 8-mer E-score |
| --- | --- |
| AATTGATA | 0.252 ± 0.025 |
| CCTCAGAG | -0.228 ± 0.044 |
| AGGTGGTG | -0.104 ± 0.087 |
| TATCTTGA | 0.123 ± 0.099 |
| CGCCTCCC | 0.00831 ± 0.026 |
| GGGATCGA | 0.0419 ± 0.04 |
| GAATCATC | -0.0799 ± 0.064 |
| CGTGACCA | 0.1 ± 0.098 |
| GACGTGCC | -0.0934 ± 0.065 |
| AAATTATA | 0.301 ± 0.063 |
| ACTGTAGG | 0.0115 ± 0.027 |
| ACTATATG | 0.196 ± 0.0091 |
| ATATACGG | 0.0505 ± 0.015 |
| GCCTCAAC | 0.0347 ± 0.072 |
| AACGCCTT | -0.0913 ± 0.021 |
| GACTATAA | 0.0335 ± 0.072 |
| AATCAGCC | 0.0385 ± 0.041 |
| CTCTATCA | -0.0317 ± 0.017 |
| ATACAAAA | 0.359 ± 0.0063 |
| AGGACTCA | 0.0578 ± 0.11 |
| GGCGAACA | -0.00568 ± 0.13 |
| ACCCCTCC | 0.246 ± 0.0062 |
| CATTAATA | 0.201 ± 0.014 |

| Sequence | PBM 8-mer E-score |
| --- | --- |
| CGACTGGC | -0.148 ± 0.052 |
| CGTGATCA | 0.245 ± 0.036 |
| CGATATAG | 0.116 ± 0.068 |
| ATTAATAG | 0.197 ± 0.079 |
| AATAATAC | -0.0356 ± 0.042 |
| ATCGAAGG | -0.0475 ± 0.11 |
| AACGCGAG | 0.0185 ± 0.046 |
| AGGGTGGA | -0.0107 ± 0.009 |
| ATAAATAA | 0.171 ± 0.053 |
| GGATTACC | 0.0419 ± 0.024 |
| ACTATTAT | 0.142 ± 0.1 |
| ATTGTATA | 0.2422 ± 0.0019 |
| CAGTGCGG | -0.189 ± 0.025 |
| CATAACTA | 0.0886 ± 0.054 |
| ACCACGTA | -0.0775 ± 0.034 |
| ATTCTCAA | 0.123 ± 0.02 |
| AAGCTTAC | 0.084 ± 0.0037 |
| ATTTGTTG | 0.266 ± 0.034 |
| AACACGTC | 0.0953 ± 0.04 |
| AAAATCAC | 0.28 ± 0.0095 |
| AAGGTATG | 0.149 ± 0.056 |
| AAATAAAA | 0.175 ± 0.059 |
